EBV LMP1 NFkB: Epstein-Barr LMP1 NF-kappaB reporter inhibition | LMP1-induced NF-kappaB luciferase reporter cells, luminescence | inhibition, % at 12.5 µM | 0.69% of 350,000 active | AID 504558; in the data active = inhibition above about 41%; inconclusive = no clear call, values can overlap the other calls;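 note: 0% = neutral control wells and 100% = reference inhibitor control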
TROY NFkB inh: TROY signaling inhibition. Q293 LMP1-TROYcd NF-kB luciferase reporter, 4 h. inhibition, % at 10 µM. 0.98% of 360,000 active. AID 1347056;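 active = compounds whose plate-normalised and pattern-corrected inhibition of the luciferase reporter signal at the single screening dose is 50% or more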
LGR2 inh: inhibitors of bursicon-induced Drosophila LGR2 receptor cAMP signaling | HEK293 LGR2, CRE-luciferase, bursicon-stimulated, 4 h | inhibition, % at 9.99 µM | 0.35% of 380,000 active;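 active = drop in luminescence signal, shown as inhibition above about 50% in the replicate tests, limit read from the data, passing the limit was not always enough; inconclusive = probably only some replicates passing the limit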;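 note: agonist challenge used bursicon conditioned medium at about half maximal strength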
HSF1 activator: increases HSF-1 driven luciferase reporter signal; activation, % at 9 µM; AID 504408; 1.7% of 300,000 active; NIH3T3-HGL HSF-1 luciferase reporter, MG132, 8 h; 100% = twice DMSO control signal;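 active = mean replicate activation of at least 50% with a set share of replicates each reaching 50%; inconclusive = only one of those two conditions met; inactive = mean below 50% and too few replicates reaching it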;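 note: 0% = median of the neutral control wells and 100% = twice that signal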
TWEAK Fn14 block: inhibitors of TWEAK-Fn14 interaction signaling. TWEAK-stimulated Fn14 reporter cells, luciferase luminescence, 8 h. inhibition, % at 10 µM. 2% of 360,000 active. AID 1159606; in the data active = inhibition above about 50%
HSF1 inhib: HSF1 inhibition | 0.77% of 300,000 active | NIH3T3-HGL HSE-luciferase, MG132-induced, luminescence 8 h; stronger effect = lower value | AID 2098 | activity change, negative = inhibition, % at 7.5 µM (by protocol);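 active = more than half of replicate wells show activity change below -50%, luminescence cut by over half; inconclusive = some wells, but at most half, below -50%; inactive = no replicate well below -50%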;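 note: luciferase reports HSF-1 transcriptional activity via heat shock element; 0% = median of DMSO wells and -100% = zero luminescence signal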
* marks the source's active call; other numbers are inactive results; ? = inconclusive; · = not tested or not shown. This is a sample that favours compounds with a hit; in the whole collection about 3.6% have one here.

SMILES	EBV LMP1 NFkB	TROY NFkB inh	LGR2 inh	HSF1 activator	TWEAK Fn14 block	HSF1 inhib
N#Cc1ccc(Cl)cc1NC(=O)COC(=O)c1ccc(S(=O)(=O)N2CCCC2)cc1	-8	6	·	55*	8	11
O=C1NC(=S)S/C1=C/c1ccc(N2CCOCC2)o1	7	3	·	2	6	7
CN1CCN(c2nc3c(c(=O)n(C)c(=O)n3C)n2Cc2ccccc2F)CC1	2	2	-15	35	0	4
O=C(Nc1ccc2oc(-c3ccccc3)nc2c1)c1ccco1	-19	-64	-34	86*	-9	35
COCCCNc1ncnc2c1sc1nc(-c3ccco3)c3c(c12)CC(C)(C)OC3	-44	-1	1	8	10	6
Cc1ccc2nc(-c3ccccc3)nn2c1	64*	62*	86*	·	94*	·
COCC(=O)N(C)C[C@@H]1Oc2cc(-c3ccncc3)ccc2S(=O)(=O)N([C@H](C)CO)C[C@@H]1C	·	·	3	·	·	·
Clc1ccc(-c2nnc(CSc3nnc(-c4cccs4)n3Cc3ccccc3)o2)cc1	24	48	20	24	64*	-5
O=C(Nc1ccc2oc(-c3ccncc3)nc2c1)c1ccco1	-2	8	-16	20	-18	3
Cc1ccc(C2(c3ccc(C)cc3)CC2C(=O)Nc2ccc([N+](=O)[O-])cc2O)cc1 (configuration not stated)	38	56*	·	8	66*	0
COc1ccc(CN(C)C[C@H]2Oc3ccc(NS(=O)(=O)c4cccs4)cc3C(=O)N([C@H](C)CO)C[C@@H]2C)cc1	·	·	-4	·	·	·
CCN1C(=O)[C@H]2[C@@H](c3ccc(SC4CCCCC4)c(OC)c3)N3CCCC[C@@]3(C(=O)OC)[C@H]2C1=O	6	-6	·	14	13	12
O=C1CCC(=O)N1CNc1ccccn1	-3	2	·	-77	-58	-70*
Cc1cc(C)c2sc(NNC(=O)c3ccc(S(=O)(=O)N4CCc5ccccc5C4)cc3)nc2c1	49*	15	·	-21	16	-20
CN(C)CC(=O)N1[C@H](C(=O)NC2CCCC2)[C@@H](CO)[C@@H]2Cn3c(ccc(-c4ccc(F)cc4)c3=O)[C@@H]21	·	·	16	·	·	·
Cn1c2ccccc2c(=O)c2ccc(C#CC3(O)CCCCC3)cc21	-18	91*	100*	-66	97*	-65*
COc1cc(C2Nc3ccccc3C(=O)N2c2ccc3c(c2)OCCO3)ccc1OCC(C)C (configuration not stated)	26	24	·	48	67*	20
Cc1ccc(S(=O)(=O)N(C)c2c(C)ccc(S(=O)(=O)N3CCN(C)CC3)c2C)cc1	-6	14	-6	-70	3	-60*
Cc1cccc(/C(N)=N/OC(=O)c2ccc3c(c2)OCO3)c1	-23	43	54*	-18	63*	-8
Cc1ccc(-c2csc(N3C(=N)SCC3=O)n2)cc1	·	·	-66	21	·	13
O=c1oc(Cc2ccccc2)nc2ccccc12	-6	-24	4	15	0	5
COC(=O)C1=C(C(=O)OC)[C@@H]2N(C)c3ccccc3[C@@]23C[C@@H](C(=O)OC)N(C(=O)CC(C)C)C3=N1	3	-4	6	-80	-2	-75*
Cc1ccc2nc(Nc3ccccc3)c(C=O)c(=O)n2c1	-7	14	-12	-2	-11	1
COCCn1c(N)c(C(=O)NCC2CCCO2)c2nc3ccccc3nc21 (configuration not stated)	5	6	·	35	43	6
Fc1ccc(NC(=S)Nc2cc(Cl)ccc2Cl)cc1	-6	-8	8	77*	-24	43
SMILES	EBV LMP1 NFkB	TROY NFkB inh	LGR2 inh	HSF1 activator	TWEAK Fn14 block	HSF1 inhib
Cc1cccc(NC(=O)/C(C#N)=C/c2ccccc2Cl)n1	3	-22	4	-13	-11	1
CCC(=O)NC(c1ccc(OC)c(OC)c1)c1cc(Cl)c2cccnc2c1O (configuration not stated)	-7	23	·	-52	-22	-44
O=C(c1cc(COc2cccc(C(F)(F)F)c2)on1)N1CCCC1	-9	-53	-10	·	-18	·
Cc1ccc(S(=O)(=O)Nc2ccc3c(c2)C(=O)N([C@H](C)CO)C[C@H](C)[C@@H](CN(C)S(=O)(=O)c2ccc(Cl)cc2)O3)cc1	·	·	13	·	·	·
Cc1ccc(S(=O)(=O)N(C)C[C@H]2Oc3c(NS(=O)(=O)c4ccc(Cl)cc4)cccc3C(=O)N([C@@H](C)CO)C[C@@H]2C)cc1	·	·	-20	·	·	·
COCCn1cnc2c1c(=O)n(CC(=O)NC(=O)NC(C)(C)C)c(=O)n2Cc1ccccc1	·	-3	-13	4	26	-3
O=C(Nc1ccc(OC(F)F)cc1)Nc1cccc(C(F)(F)F)c1	29	46	·	-3	59*	-6
CCOc1cc(/C=C2\C(=O)ON=C2C)ccc1OCc1ccccc1	6	-17	-7	13	61*	9
Cc1ccccc1NC(=O)/C=C/c1cccs1	-18	-27	-46	23	1	14
CCOC(=O)c1cnc(SC)nc1Oc1cccc(NS(=O)(=O)c2ccc(F)cc2)c1	-4	-7	·	2	27	-1
C[C@@H]1CCCCO[C@H](CN(C)Cc2ccncc2)[C@@H](C)CN([C@H](C)CO)C(=O)c2cc(NC(=O)Nc3ccc4c(c3)OCO4)ccc2O1	·	·	0	·	·	·
Cc1ccc(NC(=S)N(Cc2ccc(Cl)cc2)Cc2ccc(C(=O)O)cc2)cc1Cl	-2	14	4	74*	6	52
Cc1ccc(OCc2ccc(C(=O)N3CCCC3)o2)cc1C	3	-4	-3	61*	-33	46
CCOc1ccc(-n2c(C)c(C(C)=O)c3cc(O)ccc32)cc1	27	35	14	-35	64*	-29
COC(=O)C1CCN(C(=O)COC(=O)c2ccc(OC)c(S(=O)(=O)N3CCCc4ccccc43)c2)CC1	0	34	5	?	51*	18
O=C(O)c1ccccc1N/N=C\c1ccnc2ccccc12	39	48	·	-11	90*	-5

Assay outcomes as filed in PubChem.
